Measured values reported in PubChem BioAssay (NCATS).
Records with an inconclusive call do not appear. Where a call stands in place of a potency, no number is given. Calls of active or inactive are those of the source. Calls follow the shape of the dose curve; as a rule, active = well fitted inhibition curve with a large enough effect; inconclusive = small, poorly fitted or top-dose-only effect; inactive = no such curve, though single readings can be large or run the other way.

target: RecQ-like DNA helicase BLM (Homo sapiens) (UniProt P54132); experiment: qHTS Validation Assay for Inhibitors of Bloom's syndrome helicase (BLM) (AID 2364); conditions: BLM helicase DNA unwinding, fluorescence, in vitro; series mostly up to 57.1 µM
Sequence (P54132 whole entry, looked up): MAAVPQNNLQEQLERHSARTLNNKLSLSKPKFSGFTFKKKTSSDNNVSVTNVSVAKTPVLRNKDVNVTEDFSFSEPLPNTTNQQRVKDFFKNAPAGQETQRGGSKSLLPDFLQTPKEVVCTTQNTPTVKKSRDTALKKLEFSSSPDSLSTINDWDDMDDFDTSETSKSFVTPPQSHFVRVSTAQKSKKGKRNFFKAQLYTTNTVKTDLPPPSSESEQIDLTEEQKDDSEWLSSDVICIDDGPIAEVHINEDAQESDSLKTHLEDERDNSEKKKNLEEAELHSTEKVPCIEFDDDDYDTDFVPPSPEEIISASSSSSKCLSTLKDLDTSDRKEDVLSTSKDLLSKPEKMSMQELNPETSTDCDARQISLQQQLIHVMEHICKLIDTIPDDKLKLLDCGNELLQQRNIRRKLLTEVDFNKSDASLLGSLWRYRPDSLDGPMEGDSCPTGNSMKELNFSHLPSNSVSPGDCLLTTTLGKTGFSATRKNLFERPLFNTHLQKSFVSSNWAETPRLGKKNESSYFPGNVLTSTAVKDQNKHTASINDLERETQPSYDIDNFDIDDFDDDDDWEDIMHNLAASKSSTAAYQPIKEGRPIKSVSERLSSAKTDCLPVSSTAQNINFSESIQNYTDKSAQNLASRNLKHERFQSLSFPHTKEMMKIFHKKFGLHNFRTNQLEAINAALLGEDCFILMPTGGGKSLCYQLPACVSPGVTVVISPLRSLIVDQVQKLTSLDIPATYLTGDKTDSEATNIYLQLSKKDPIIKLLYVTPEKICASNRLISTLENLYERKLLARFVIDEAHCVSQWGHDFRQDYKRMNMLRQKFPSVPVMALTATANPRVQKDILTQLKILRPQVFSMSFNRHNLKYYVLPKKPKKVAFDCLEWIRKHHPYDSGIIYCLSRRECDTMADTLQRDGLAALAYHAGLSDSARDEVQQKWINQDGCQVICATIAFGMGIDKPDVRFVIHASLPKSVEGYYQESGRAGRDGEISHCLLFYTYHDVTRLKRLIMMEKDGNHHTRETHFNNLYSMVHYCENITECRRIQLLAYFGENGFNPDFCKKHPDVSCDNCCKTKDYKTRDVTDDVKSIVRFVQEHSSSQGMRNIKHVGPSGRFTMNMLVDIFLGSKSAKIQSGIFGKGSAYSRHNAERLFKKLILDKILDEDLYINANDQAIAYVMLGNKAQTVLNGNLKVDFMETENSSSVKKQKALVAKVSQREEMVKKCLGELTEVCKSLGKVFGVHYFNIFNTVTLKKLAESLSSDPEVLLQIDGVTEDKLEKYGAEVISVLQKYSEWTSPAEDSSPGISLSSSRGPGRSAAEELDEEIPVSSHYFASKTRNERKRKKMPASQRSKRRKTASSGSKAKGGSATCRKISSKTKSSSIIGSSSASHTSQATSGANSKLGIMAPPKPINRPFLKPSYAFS
Description: Survival of cells and the faithful propagation of the genome depend on elaborate mechanisms of detecting and repairing DNA damage. Treatment of advanced cancer relies on radiation therapy or chemotherapy, which kill cancer cells by causing extensive DNA damage. It is often found, that cancer cells develop resistance to therapy through enhanced activity of DNA repair functions; this has led to an increased interest in developing drugs that interfere with DNA repair, which could sensitize cancer cells to conventional therapy.
This validation qHTS assay pertains to human BLM, which is important in resolving abnormal DNA structures formed during replication or homologous recombination. Shutting down the expression of BLM leads to chromosomal instability and higher radiation sensitivity in cultured cells.
The validation assay was a fluorescence quenching based kinetic qHTS for BLM Helicase DNA unwinding. The activity was measured as ATP-dependent separation of a 20-bp DNA duplex extended by 30-nt single-stranded tails (forked duplex). The forked DNA substrate was tagged with rhodamine fluorophore (carboxytetramethyl rhodamine, TAMRA) and BHQ-2 (Black Hole Quencher 2) dark quencher. Strand separation results in an increase in the fluorescence of TAMRA (excitation 525 nm, emission 598 nm). This substrate construct operates in a red-shifted region where very few compound library members have been noted to fluoresce (PubChem AIDs 593 and 594). An additional feature of the assay is the inclusion of 2.5 ug/ml poly (dIdC), to reduce interference by compounds such as DNA intercalators, a major source of false inhibitors.
Ian Hickson, University of Oxford
Opher Gileadi, Structural Genomics Consortium, University of Oxford
Screening Center PI: Austin, C.P.
Screening Center: NIH Chemical Genomics Center [NCGC]
Three uL of reaction buffer (25 mM Tris-HCl (pH 8.0), 5 mM NaCl, 2 mM MgCl2, 1mM DTT, 0.01% Tween- 20, and 2.5 ug/ml poly(dI-dC), including enzyme (50 nM BLM), were dispensed into a 1536-well Greiner black assay plate via solenoid-valve based nanoliter dispensers. Compounds (23 nl each in columns 5-48) and control (23 nl each in column 2 as dose-response) were transferred via a Kalypsys pintool equipped with a 1536-pin array. The plates were incubated for 15 min at room temperature, and then 1 ul of substrates (200 nM DNA and 2 mM ATP, final concentrations) was added to start the reaction. The plate was transferred into a ViewLux high-throughput CCD imager where the reaction progress was measured in a discontinuous kinetic mode (two reads spaced 2 hours apart, with intermediate room temperature incubation of the covered assay plate) by using standard red-fluorescence optics (excitation filter 525 nm, emission filter 598 nm). Enzyme-free and vehicle (DMSO) controls were included for signal normalization.
Potency is read from the fitted curve at half-maximal effect.

Question: CC(N)c1cccc(Cl)c1Cl (stereo not given) was tested. Which Potency did it give?
Answer: The Potency was “inactive”.

Question: How did the Potency turn out when O=c1c2ccccc2[se]n1-c1ccccc1 was run?
Answer: The Potency was “inactive”.

Question: With C[N+]1(C)CCOC(O)(c2ccc(-c3ccc(C4(O)C[N+](C)(C)CCO4)cc3)cc2)C1 (stereo not given) as the compound, how does the Potency read?
Answer: The Potency was “inactive”.

Question: For C[N+](C)(C)CC#CCN1CCCC1=O, which Potency is on record?
Answer: Its Potency is “inactive”.

Question: For C=CCN1CC[C@]23c4c5ccc(O)c4O[C@@H]2/C(=N/N=C2\CC[C@@]4(O)C6Cc7ccc(O)c8c7[C@@]4(CCN6CC=C)[C@@H]2O8)CC[C@@]3(O)C1C5, which Potency is on record?
Answer: Its Potency is “inactive”.

Question: For C[C@@H]1O[C@H](C[N+](C)(C)C)CS1, which Potency is on record?
Answer: The Potency was “inactive”.

Question: Which Potency does the source give for O=P(O)(O)C(Cl)(Cl)P(=O)(O)O here?
Answer: Its Potency is “inactive”.

Question: Which Potency does the source give for CN(N=O)c1cc(O)ccc1O here?
Answer: Its Potency is 28.2 µM (active).

Question: Which Potency does the source give for CC(C)CC(NP(=O)(O)O[C@@H]1O[C@@H](C)[C@H](O)[C@@H](O)[C@H]1O)C(=O)NC(Cc1c[nH]c2ccccc12)C(=O)O (stereo not given in full) here?
Answer: Its Potency is “inactive”.

Question: How did the Potency turn out when CC(=O)NBr was run?
Answer: The Potency was “inactive”.

Question: How did the Potency turn out when O=[N+]([O-])c1ccc2nc(N3CCNCC3)ccc2c1 was run?
Answer: The Potency was “inactive”.

Question: How did the Potency turn out when C[N+](C)(C)CCOC(=O)CBr was run?
Answer: The Potency was “inactive”.

Question: How did the Potency turn out when COc1ccc2c(c1)C13CCCCC1C(C2)N(C)CC3 (stereo not given) was run?
Answer: Its Potency is “inactive”.

Question: For Oc1ccc2c3c1O[C@H]1c4[nH]c5ccccc5c4C[C@@]4(O)C(C2)N(CC2CC2)CCC314 (stereo not given in full), which Potency is on record?
Answer: The Potency was “inactive”.

Question: How did the Potency turn out when NC(=O)c1ccc(OCC(O)CN2CC=C(c3ccc(F)cc3)CC2)cc1 (stereo not given) was run?
Answer: The Potency was “inactive”.

Question: For CCCN(CCC)CCc1c[nH]c2ccc(C(N)=O)cc12, which Potency is on record?
Answer: The Potency was “inactive”.

Question: CCCN(CCC)CCc1ccc(O)c(O)c1 was tested. Which Potency did it give?
Answer: Its Potency is “inactive”.

Question: With NC(Cc1ccc(N(CCCl)CCCl)cc1)C(=O)O (stereo not given) as the compound, how does the Potency read?
Answer: Its Potency is “inactive”.

Question: For CCCN1CC[C@@H]2c3cc(O)ccc3CC[C@@H]21, which Potency is on record?
Answer: Its Potency is “inactive”.

Question: For NCC(CP(=O)(O)O)c1ccc(Cl)cc1 (stereo not given), which Potency is on record?
Answer: The Potency was “inactive”.

Question: With CN1CCc2cccc(Cl)c2CC1 as the compound, how does the Potency read?
Answer: The Potency was “inactive”.

Question: For CN1C2CCC1CC(OC(c1ccccc1)c1ccc(Cl)cc1)C2 (stereo not given), which Potency is on record?
Answer: The Potency was “inactive”.

Question: Cc1c2ccncc2c(C)c2c1[nH]c1ccccc12 was tested. Which Potency did it give?
Answer: Its Potency is “inactive”.

Question: COc1ccc2c(c1)/C(=C/c1cnc[nH]1)C(=O)N2 was tested. Which Potency did it give?
Answer: Its Potency is “inactive”.

Question: Which Potency does the source give for COc1ccc2[nH]c3c(c2c1)CCNC3 here?
Answer: The Potency was “inactive”.

Question: With OCc1cnc[nH]1 as the compound, how does the Potency read?
Answer: The Potency was “inactive”.

Question: With c1ccc2cc(CC3=NCCN3)ccc2c1 as the compound, how does the Potency read?
Answer: The Potency was “inactive”.

Question: With CC(C)NP(=O)(NC(C)C)OP(=O)(NC(C)C)NC(C)C as the compound, how does the Potency read?
Answer: Its Potency is “inactive”.

Question: For COc1cc(CC(C)N)c(OC)cc1I (stereo not given), which Potency is on record?
Answer: The Potency was “inactive”.

Question: How did the Potency turn out when COc1ccc2c(c1)[C@@]13CCCC[C@H]1[C@@H](C2)NCC3 was run?
Answer: Its Potency is “inactive”.

Question: Ic1ccccc1CNC1C2CCN(CC2)C1C(c1ccccc1)c1ccccc1 (stereo not given) was tested. Which Potency did it give?
Answer: Its Potency is “inactive”.

Question: CNC(=O)OCC[N+](C)(C)C was tested. Which Potency did it give?
Answer: Its Potency is “inactive”.

Question: Which Potency does the source give for NC(Cc1cc(O)c(O)cc1O)C(=O)O (stereo not given) here?
Answer: The Potency was 3.16 µM (active).

Question: Which Potency does the source give for c1ccc2c(N3CCNCC3)cccc2c1 here?
Answer: Its Potency is “inactive”.

Question: With C[C@H](Cc1ccc2c(c1)OC(C(=O)O)(C(=O)O)O2)NC[C@H](O)c1cccc(Cl)c1 as the compound, how does the Potency read?
Answer: Its Potency is “inactive”.

Question: CCCN(CCC)[C@H]1CCc2c(F)ccc(O)c2C1 was tested. Which Potency did it give?
Answer: The Potency was “inactive”.

Question: With CCOC(=O)c1ncn2c1[C@@H]1CCCN1C(=O)c1cc(OC)ccc1-2 as the compound, how does the Potency read?
Answer: Its Potency is “inactive”.

Question: For COc1ccc(CNC(=O)/C=C/c2ccc3[nH]cc(CCN(C)C)c3c2)cc1, which Potency is on record?
Answer: The Potency was “inactive”.

Question: CCCN(CCC)[C@@H]1CCc2cccc(O)c2C1 was tested. Which Potency did it give?
Answer: The Potency was “inactive”.

Question: For CC(N)Cc1c[nH]c2ccc(OCc3cccs3)cc12 (stereo not given), which Potency is on record?
Answer: Its Potency is “inactive”.
